# Experimental data from PubChem BioAssay.
# Active and inactive are the calls of the source. Unless noted, the rule behind the calls is not given here.
# Key:
# [1] = kinase inhibitors against Plasmodium liver-stage infection, cell-based, known kinase inhibitor set, luminescence, hepatoma host viability (AID 624392); conditions: Plasmodium liver stage in hepatoma cells, luciferase luminescence, concentration not given here; liver cell % of control: measured here: host liver cell viability; parasite % of control: stronger effect = lower value;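 note: infected cells incubated roughly two days before readout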
# [2] = modulators of glucocorticoid suppression of NF-kB, cell-based, luciferase, IL-1B stimulus, dexamethasone (AID 624486); conditions: NF-kB luciferase reporter, IL-1B + dexamethasone, luminescence; percent of negative control (+Dex): actives lie on both sides, concentration not given here; z-score: measured here: IL-1B alone, no Dex;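 for percent of negative control (+Dex): 100% = mean signal of vehicle control wells on the plate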
# [3] = kinase inhibitors altering Pseudomonas killing of worms, whole organism (AID 651566);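 note: tested at 14 µM; sign flipped so higher z means a lower ratio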; conditions: C. elegans killed by P. aeruginosa, survival ratio
# [4] = activators of macrophage pro-inflammatory response, cell-based, murine, luminescence (AID 652131); conditions: murine macrophage pro-inflammatory reporter, stronger effect = higher value
# [5] = target: Cellular tumor antigen p53 (Homo sapiens) (UniProt P04637); assay: kinase inhibitors altering GFP-p53 stability in HPV16-positive cells, imaging, known kinase inhibitor set, EGFP/DsRed ratio (AID 1053116); conditions: stronger effect = higher value; EGFP object count: measured here: GFP-p53 positive objects count;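 note: cells exposed to compounds for 24 h at 37 °C before reading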
# Cellular tumor antigen p53 (Homo sapiens), sequence (P04637 whole entry, looked up): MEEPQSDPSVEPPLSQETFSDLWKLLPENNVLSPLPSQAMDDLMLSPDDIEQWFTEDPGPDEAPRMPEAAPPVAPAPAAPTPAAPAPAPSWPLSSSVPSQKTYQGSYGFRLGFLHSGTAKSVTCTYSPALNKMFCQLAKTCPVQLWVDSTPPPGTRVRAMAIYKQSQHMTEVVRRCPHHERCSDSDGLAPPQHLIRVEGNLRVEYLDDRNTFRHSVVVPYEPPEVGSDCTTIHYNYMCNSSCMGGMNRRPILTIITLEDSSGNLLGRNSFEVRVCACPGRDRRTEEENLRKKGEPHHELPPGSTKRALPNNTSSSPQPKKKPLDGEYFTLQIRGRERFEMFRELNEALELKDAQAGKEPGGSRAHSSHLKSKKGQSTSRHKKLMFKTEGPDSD
# [6] = IRF3 reporter activation in THP-1 macrophages, cell-based, PMA-stimulated THP-1, luminescence (AID 1053176); conditions: PMA-differentiated THP-1, IRF3 reporter luminescence; stronger effect = higher value
# [7] = survival rescue of mitochondrial mutant cells in low glucose, primary screen, MELAS cybrids, Rieske KO mouse fibroblasts, CellTiter-Glo (AID 1508586;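 active = mean z-score across replicates of 1.96 or higher in either the MELAS or the Rieske mutant cell line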;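 note: z relative to plate mean and SD of compound and empty wells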)
# [8] = MELAS cybrid survival, CellTiter-Glo 48 h, stronger effect = higher value
# [9] = Rieske KO mouse fibroblast survival, CellTiter-Glo 72 h
SMILES,liver cell % of control [1],parasite % of control [1],percent of negative control (+Dex) [2],z-score [2],z-score [3],z-score [4],EGFP object count [5],EGFP/DsRed ratio [5],fraction signal [6],"z-score [7, 8]","z-score [7, 9]"
COc1cc2c(cc1Nc1nc(Nc3ccsc3C(N)=O)c3cc[nH]c3n1)N(C(=O)CN(C)C)CCC2(C)C,67.7%,290% (inactive),91% (inactive),-0.245,0.455 (inactive),2.78 (inactive),3.5,0.0546 (inactive),0.001 (inactive),0.737,2.24
Cc1cccc(C2NNCC2c2ccc3ncccc3n2)n1 (stereo unspecified),89.8%,104% (inactive),58.5% (inactive),-3.81,0.465 (inactive),0.276 (inactive),4,0.132 (inactive),0.0035 (inactive),0.0567 (inactive),-0.176
Cc1ccc(C(=O)NC(C)C)cc1-c1ccc(C(=O)NCC2CC2)cc1,90%,124% (inactive),94.5% (inactive),1.18,0.505 (inactive),0.198 (inactive),3,0.0297 (inactive),-0.008 (inactive),0.0329 (inactive),0.189
COC(=O)Nc1nc2ccc(Oc3ccc(NC(=O)Nc4cc(C(F)(F)F)ccc4F)cc3)cc2s1,100%,360% (inactive),120% (inactive),-1.24,-0.21 (inactive),-0.073 (inactive),18.5,0.414 (inactive),0 (inactive),-0.628 (inactive),-0.719
NS(=O)(=O)c1ccc(NC2CC(c3ccc(O)c(F)c3)NN2)cc1 (stereo unspecified),113%,139% (inactive),94.5% (inactive),-0.075,-1.04 (inactive),-0.229 (inactive),2.5,0.101 (inactive),0.0025 (inactive),-0.752 (inactive),-0.137
N#Cc1c(NC(=O)c2ccc(F)cc2)sc2c1CCCC2,159%,137% (inactive),246% (active),14.3,-0.855 (inactive),3.47 (inactive),6,0.0854 (inactive),-0.006 (inactive),-0.073 (inactive),0.00203
COc1ccc(-c2nn3ncccc3c2-c2ccnc(Nc3cccc(C(F)(F)F)c3)n2)cc1,92.5%,122% (inactive),90.5% (inactive),0.64,0.3 (inactive),0.045 (inactive),4.5,0.0918 (inactive),0.002 (inactive),1.24 (inactive),-0.239
CCn1c(-c2nonc2N)nc2c(C#CC(C)(C)O)nc(CN3CCCC3)cc21,107%,162% (inactive),85.5% (inactive),-0.04,-0.175 (inactive),0.541 (inactive),4,0.0701 (inactive),0.0045 (inactive),-0.869 (inactive),0.697
CN1CCN(CCCNc2nc3ccc(Oc4ccc(NC(=O)Nc5cc(C(F)(F)F)ccc5F)cc4)cc3[nH]2)CC1,95.2%,94.4% (inactive),97.5% (inactive),0.025,-0.94 (inactive),1.21 (inactive),3.5,0.103 (inactive),-0.0045 (inactive),-0.0444 (inactive),-0.286
COc1cc(/C=N/Nc2ncnc3c2cnn3-c2ccccc2)ccc1O,108%,61% (inactive),92% (inactive),0.145,0.145 (inactive),-0.075 (inactive),4.5,0.778 (inactive),-0.007 (inactive),1.22 (inactive),0.165
COC1CCC2NC3C4NC5CCC(OC)CC5C4C4C(=O)NC(=O)C4C3C2C1 (stereo unspecified),93.4%,178% (inactive),106% (inactive),1.79,0.155 (inactive),-0.67 (inactive),3,0.0486 (inactive),-0.005 (inactive),-0.302 (inactive),0.67
